Source: PubChem BioAssay
Compounds with a hit are over-represented: about 19% of the library has one in this group of screens.
DT40 TDP1 no CPT = qHTS for Inhibitors of human tyrosyl-DNA phosphodiesterase 1 (TDP1): qHTS in cells in absence of CPT | DT40 Tdp1-/- hTDP1 cells, no CPT, ATP luminescence, 48 h | Potency, µM (series often up to 46.2 µM), for inactives: at the highest dose activity change, negative = growth inhibition, most hits filed as inhibitors | 420,000 compounds, 15% hits | AID 686978, 2013; note: nearly all actives have a fitted effect of over 55% in size
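DT40 Tdp1-/-;hTDP1 cells, no CPT (DMSO vehicle only), 400 cells/well; compounds pin-transferred; ≥48 hr, 37 °C; CellTiter-Glo 30 min RT dark, luminescence read.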
HT1080NT lethal = qHTS for induction of synthetic lethality in tumor cells producing 2HG: qHTS for the HT-1080-NT fibrosarcoma cell line; HT-1080-NT fibrosarcoma viability, CellTiter-Glo ATP luminescence, 48 h; Potency, µM (titrated, usually from 46.1 µM), inactives show at the highest dose activity, negative = less viability, hits mostly cytotoxic; 360,000 compounds, 1.6% hits;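 note: NT is the 2HG producing partner of a matched IDH1 knockdown line; 0% = DMSO-treated cells and -100% = media-only wells without cells; nearly all actives have a fitted effect of over 55% in size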
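Luminescent CellTiter-Glo readout after 48 hours of compound exposure at 37 degrees C defined viability of HT-1080-NT cells. Activity was normalized to DMSO wells and cell-free media wells; concentration-response curves were fitted and assigned curve classes.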
TDP1 cell CPT = qHTS for Inhibitors of human tyrosyl-DNA phosphodiesterase 1 (TDP1): qHTS in cells in presence of CPT | chicken DT40 Tdp1-/-;hTDP1 cells + 20 nM CPT, ATP luminescence, 48 h | Potency, µM (top dose mostly 46.2 µM), without a hit: top-dose activity change, negative = growth inhibition, most hits filed as inhibitors | 420,000 compounds, 12% hits; note: nearly all actives have a fitted effect of over 55% in size
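Chicken DT40 Tdp1-/- cells stably complemented with human TDP1 were seeded at 400 cells/well in medium containing 20 nM camptothecin, exposed to pin-transferred compounds, and grown at 37 °C for at least 48 hr. Viability was read as ATP luminescence.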
HT1080 IDH1KD tx = qHTS for induction of synthetic lethality in tumor cells producing 2HG: qHTS for the HT-1080-IDH1KD cell line; HT-1080 IDH1 knockdown viability, ATP luminescence, 48 h; Potency, µM (top dose mostly 46.1 µM), for the others: at the top dose activity, negative = toxicity, most hits filed as cytotoxic; 360,000 compounds, 2% hits;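 note: 0% = DMSO wells and -100% = cell-free medium wells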
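Assay cells: HT-1080 with IDH1 knockdown, 750 per well, RPMI/5% FBS. Exposure: 48 h at 37 °C following 2 h pre-incubation. Read: CellTiter-Glo luminescence; fitted concentration-response, curve class assigned.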
KB-V1 MDR tox = qHTS assay for MDR1-selective chemotherapeutics: Primary screen using the drug-selected MDR subline cells KB-V1 | AID 1347076, 2019 | 400,000 compounds, 3.4% hits | KB-V1 MDR cells viability, CellTiter-Glo, 72 h | Potency, µM (series often up to 46.1 µM), most hits filed as cytotoxic; note: nearly all actives have a fitted effect of over 60% in size
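Compound-treated KB-V1 multidrug-resistant cells, 72 h, 37 degrees C; viability by CellTiter-Glo. Fitted qHTS curves give the values.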
KB-3-1 tox = qHTS assay for MDR1-selective chemotherapeutics: Primary screen using the parental adenocarcinoma cell KB-3-1. KB-3-1 viability, CellTiter-Glo ATP luminescence, 72 h. Potency, µM (doses to about 46.1 µM), hits mostly cytotoxic. 400,000 compounds, 1.4% hits. AID 1347075, 2019; note: nearly all actives have a fitted effect of over 60% in size
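Here the drug-naive KB-3-1 line serves as comparator for MDR sub-line selectivity; cells received compound titrations, 72 h at 37 °C, then CellTiter-Glo readout.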
* hit, by the source's call; [ ] = dose if it differs, or a comment. Calls come from the whole dose curve; as a rule, active = well fitted curve in the direction sought with a large enough effect; inconclusive = small, poorly fitted or top-dose-only effect, or another doubt; inactive = no such curve, though single readings can be large; an effect the other way counts as inactive or inconclusive. Unless noted, % is set by controls: 0 for no effect and ±100 for the full control effect; potency is the fitted concentration of half-maximal effect.

CCCOc1ccccc1OCC(=O)N1CCN(S(=O)(=O)c2ccc(Cl)cc2)CC1 was read as DT40 TDP1 no CPT -13%, HT1080NT lethal 0%[9.24 µM], TDP1 cell CPT -26%, HT1080 IDH1KD tx -11%, KB-V1 MDR tox inactive and KB-3-1 tox inactive.
For NCCCCCNC(=O)/C=N\O the results were DT40 TDP1 no CPT -21%, HT1080NT lethal 6%, TDP1 cell CPT -21%, HT1080 IDH1KD tx 3%, KB-V1 MDR tox inactive and KB-3-1 tox inactive.
`O=C1CCCC/C1=C\Nc1ccc(S(=O)(=O)Nc2cnc3ccccc3n2)cc1` gave DT40 TDP1 no CPT 5%, HT1080NT lethal 10%, TDP1 cell CPT 0%, HT1080 IDH1KD tx 6%, KB-V1 MDR tox inactive and KB-3-1 tox inactive.
`COC(=O)/C(=C\c1cc(OC)c(OC)c(OC)c1)c1nc2ccccc2[nH]1` gave DT40 TDP1 no CPT 16µM*, HT1080NT lethal inconclusive, TDP1 cell CPT inconclusive, HT1080 IDH1KD tx inconclusive, KB-V1 MDR tox inconclusive and KB-3-1 tox 15µM*.
`NS(=O)(=O)c1cccc(NC(=O)COC(=O)CN2C(=O)C3CC=CCC3C2=O)c1` (stereo not given) gave DT40 TDP1 no CPT -9%, HT1080NT lethal 10%, TDP1 cell CPT inconclusive, HT1080 IDH1KD tx 10%, KB-V1 MDR tox inactive and KB-3-1 tox inactive.
For O=C(Cc1ccc2c(c1)OCCO2)N1CCN(S(=O)(=O)c2cccc(Cl)c2Cl)CC1 the results were DT40 TDP1 no CPT 3%, HT1080NT lethal 2%, TDP1 cell CPT 0%, HT1080 IDH1KD tx 1%, KB-V1 MDR tox 23µM* and KB-3-1 tox inactive.
Screening O=c1cnc2ccccc2n1Cc1ccc(Br)cc1 returned DT40 TDP1 no CPT inconclusive, HT1080NT lethal inconclusive, TDP1 cell CPT 5%, HT1080 IDH1KD tx inconclusive, KB-V1 MDR tox inconclusive and KB-3-1 tox inactive.
Screening COc1ccc(Nc2ncnc3c2oc2ccccc23)cc1 returned DT40 TDP1 no CPT -24%, HT1080NT lethal -10%, TDP1 cell CPT -14%, HT1080 IDH1KD tx -10%, KB-V1 MDR tox inactive and KB-3-1 tox inactive.
`Cc1cccc(C)c1NC(=O)Cn1cc(S(=O)(=O)Cc2ccc(F)cc2)c2ccccc21` gave DT40 TDP1 no CPT -10%, TDP1 cell CPT inconclusive, KB-V1 MDR tox inactive and KB-3-1 tox inactive.
Screening O=C1CC(c2ccc(Cl)cc2)Sc2nc(-c3ccc(F)cc3)nn21 (stereo not given) returned DT40 TDP1 no CPT 0%, TDP1 cell CPT -20%, KB-V1 MDR tox inactive and KB-3-1 tox inactive.
`CCS(=O)(=O)N1CCc2cc(C(=O)NCCc3ccccc3)ccc21` gave DT40 TDP1 no CPT -20%, TDP1 cell CPT -9%, KB-V1 MDR tox inactive and KB-3-1 tox inactive.
For CCOC(=O)c1c(Nc2cccc(O)c2)nnc(-c2ccccc2)c1-c1ccccc1 the results were DT40 TDP1 no CPT 23µM*, TDP1 cell CPT inconclusive, KB-V1 MDR tox inactive and KB-3-1 tox inactive.
`O=C(CNC1=NCCC1)c1ccc2c(c1)OCCO2` gave DT40 TDP1 no CPT 18µM*, HT1080NT lethal 5%, TDP1 cell CPT inconclusive, HT1080 IDH1KD tx 14%, KB-V1 MDR tox inconclusive and KB-3-1 tox inactive.
Screening O=[N+]([O-])c1cc(-c2ccc(/C=N/c3nc4ccccn4c3-c3ccco3)o2)ccc1Cl returned DT40 TDP1 no CPT 23µM*, HT1080NT lethal -3%, TDP1 cell CPT inconclusive, HT1080 IDH1KD tx -19%, KB-V1 MDR tox inconclusive and KB-3-1 tox inactive.
`COc1ccc(NC(=S)N2CCC(C(=O)c3ccc(Cl)cc3)CC2)cc1` gave DT40 TDP1 no CPT 11%, HT1080NT lethal 8%, TDP1 cell CPT 6%, HT1080 IDH1KD tx 5%, KB-V1 MDR tox inactive and KB-3-1 tox inactive.
`O=C(c1cc2sccc2n1Cc1ccc(F)cc1)N1CCN(c2nc3ccccc3s2)CC1` gave DT40 TDP1 no CPT 21µM*, HT1080NT lethal -1%, TDP1 cell CPT 13µM*, HT1080 IDH1KD tx inconclusive, KB-V1 MDR tox inconclusive and KB-3-1 tox inconclusive.
`COc1cc(CC(=O)N2CCN(S(=O)(=O)c3ccc(C(C)C)cc3)CC2)cc(OC)c1OC` gave DT40 TDP1 no CPT 21µM*, HT1080NT lethal -9%, TDP1 cell CPT 21µM*, HT1080 IDH1KD tx -3%, KB-V1 MDR tox inactive and KB-3-1 tox inactive.
`CC(=O)Nc1ccc(S(=O)(=O)N(Cc2cc3ccc(C)cc3[nH]c2=O)CC2CCCO2)cc1` (stereo not given) gave DT40 TDP1 no CPT inconclusive, HT1080NT lethal 5%, TDP1 cell CPT -21%, HT1080 IDH1KD tx 13%, KB-V1 MDR tox inactive and KB-3-1 tox inactive.
O=C(NCc1ccc(Cl)cc1)c1cc(=O)[nH]c2ccccc12 was read as DT40 TDP1 no CPT 2%, HT1080NT lethal 16%, TDP1 cell CPT 5%, HT1080 IDH1KD tx 1%, KB-V1 MDR tox inactive and KB-3-1 tox inconclusive.
COC(=O)c1c(C)nn(-c2ccc(F)c(Cl)c2)c1-c1cc(C)on1 was read as DT40 TDP1 no CPT 5.2µM*, HT1080NT lethal -15%, TDP1 cell CPT 12µM*, HT1080 IDH1KD tx -19%, KB-V1 MDR tox inactive and KB-3-1 tox inconclusive.
For CCCOc1ccc(F)cc1-c1cc(C(=O)Nc2ccc(C)c(NS(C)(=O)=O)c2)[nH]n1 the results were DT40 TDP1 no CPT 23µM*, HT1080NT lethal inconclusive, TDP1 cell CPT 16µM*, HT1080 IDH1KD tx inconclusive, KB-V1 MDR tox 23µM* and KB-3-1 tox inconclusive.
